Only some compounds are listed: those with a hit (about 1.1% of all), similar ones and a draw of the others.
NPR2 activator: human GC-B receptor activators, primary screen, HEK293 GC-B cells, cGMP TR-FRET, EC30 CNP. Atrial natriuretic peptide receptor 2 (Homo sapiens), P20594. 0% at EC30 CNP, 100% saturating CNP. activation, % at 10 µM. hit rate 0.11% among 370,000. AID 1920062, 2024;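 active = activation at 10 µM reaching about 35% in either raw or pattern-adjusted values, limit read from the data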
aDG glyco act: activators of alpha-DG glycosylation, primary screen, uHTS, Pro5-aDG cells, AlphaScreen; alpha-DG glycosylation AlphaScreen (IIH6); 0% Pro5, 100% B10-LARGE cell signal; activation, % at 10 µM; hit rate 0.22% among 360,000; AID 624168, 2012;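 active = activation of at least 8% versus controls, or a plate z-score of at least 8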;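 note: Pro5 are CHO cells carrying HIG-tagged alpha-DG that lacks glycosylation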
FAS TE block: FAS thioesterase domain inhibitors, primary screen, biochemical, fluorescence intensity, uHTS; Fatty acid synthase (Homo sapiens), P49327; recombinant FAS-TE, OMFH fluorogenic substrate, fluorescence endpoint; inhibition, % at 15 µM; hit rate 0.67% among 360,000; AID 602261, 2012;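 active = compounds whose normalised, plate-corrected inhibition of enzyme fluorescence in the single-dose primary screen is 50% or more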;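 note: 0% = DMSO with enzyme and 100% = substrate without enzyme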
GC-A act: GC-A stimulated cGMP production enhancers – HEK293 GC-A cells, cGMP TR-FRET, EC30 ANP, primary screen; activation, % at 10 µM; Atrial natriuretic peptide receptor 1 (Homo sapiens), P16066; hit rate 0.14% among 370,000; 0% at EC30 ANP, 100% saturating ANP; in the data active = activation above about 40%
FAS-TE inh conf: FAS thioesterase domain inhibitors, confirmation, biochemical, fluorescence intensity, single concentration; hit rate 45% among 2,300; shares compounds with FAS TE block; inhibition, % at 15 µM; AID 624325, 2012; recombinant FAS-TE, OMFH fluorogenic substrate;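 active = compounds inhibiting the enzyme by at least 50% at 15 µM in any one of the replicates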;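 note: 0% = enzyme with DMSO only and 100% = wells lacking enzyme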
The depositor's hits bear a star; nt = no result shown.

SMILES	NPR2 activator	aDG glyco act	FAS TE block	GC-A act	FAS-TE inh conf
Cc1cc(C)n(-c2cc(N3CCN(S(=O)(=O)c4ccc(Br)cc4)CC3)ccc2[N+](=O)[O-])n1	-7.7	0.0	50.7*	-9.0	12.4
COc1ccc(CN(CCN2CCOCC2)C(=O)c2ccccc2C)cc1OC	-5.7	nt	nt	6.4	nt
Fc1ccc(-c2n[nH]c(=S)n2N=Cc2cccc(OCc3ccccc3)c2)cc1	-4.4	nt	nt	-5.4	nt
CCN1C(=O)[C@H]2[C@@H](c3ccc(C)cc3)N3C(=O)N(c4ccc(OC)cc4)C(=O)[C@@]3(Cc3ccc(Cl)cc3)[C@H]2C1=O	0.7	0.1	19.5	2.3	nt
Cc1ccccc1-n1c(SCC(=O)N/N=C/C=C/c2ccccc2[N+](=O)[O-])nc2ccccc2c1=O	1.3	0.2	79.4*	0.0	27.1
CCn1cc(C(=O)NCc2ccco2)c(=O)c2cc(S(=O)(=O)N3CCC(C)CC3)ccc21	8.4	-0.2	74.5*	2.2	83.7*
CN1C(=O)c2cc(NC(=O)Nc3ccccc3)ccc2OC[C@H]2O[C@@H](CC(=O)N[C@H]3CCN(Cc4ccccc4)C3)CC[C@@H]21	5.9	nt	nt	3.9	nt
Nc1ncnc2c1ncn2[C@@H]1O[C@H](COP(=O)(O)O)[C@@H](O)[C@H]1O	-1.6	-0.1	3.6	-0.2	nt
O=C(CSc1nc2ccccc2c(=O)n1-c1ccc(F)cc1)Nc1ccc(Cl)c(S(=O)(=O)N2CCOCC2)c1	4.6	0.0	77.6*	-1.6	24.7
NC(=S)N/N=C1\CC(c2ccc3c(c2)OCCCO3)Oc2ccc(F)cc21 (stereo not drawn)	21.8	1.0	27.0	16.0	nt
COC(=O)c1ccc2nc(-c3ccccc3)c(Cc3cccc(F)c3)n2c1	30.8	0.2	17.9	21.3	nt
Cc1ccccc1-n1c(SCC(=O)c2c(N)n(C)c(=O)n(C)c2=O)nc2sc3c(c2c1=O)CCCC3	-2.9	1.4	89.7*	6.4	31.9
CN(c1cccnc1)c1ccc(NC(=O)CCc2c[nH]c3ccccc23)cc1Br	-5.8	nt	nt	0.0	nt
Cc1cccc([C@@H]2[C@@H]3C(=O)N(Cc4ccccc4)C(=O)[C@@H]3[C@]3(C)C(=O)N(c4cccc(Cl)c4)C(=O)N23)c1	-18.8	-0.3	22.9	-17.5	nt
CCCN1CCCCC(NC(=O)c2ccccc2OC)C1=O (stereo not drawn)	-2.5	nt	nt	3.0	nt
Cc1ccc(C(=O)NCCc2cccc(Cl)c2)cc1[N+](=O)[O-]	31.7	0.7	51.5*	31.4	31.7
CC(=O)Nc1sc2c(c1C#N)CCCC2	-6.5	0.0	-6.1	-2.5	nt
Cc1cc(-c2nnc(CSc3nnc(NC(=O)c4ccc(C(C)(C)C)cc4)s3)o2)ccc1[N+](=O)[O-]	4.2	0.1	75.1*	3.4	9.7
Cc1cccn2c(=O)c3cc(C#N)c(=NC(=O)c4cccs4)n(CCCOC(C)C)c3nc12	-0.7	-0.2	52.0*	5.7	21.6
CCCCCN1CCCCC(NC(=O)c2c(F)cccc2F)C1=O (stereo not drawn)	3.9	nt	nt	0.1	nt
CCOC(=O)/C(C#N)=C/c1c(N2CCN(Cc3ccc4c(c3)OCO4)CC2)nc2c(C)cccn2c1=O	-6.8	-0.2	50.8*	1.3	-0.1
Cc1cccc(NC2=Nc3ccccc3N3C2=Nc2c(c(C)nn2-c2ccccc2)C3c2ccc(O)c(O)c2)c1 (stereo not drawn)	0.4	-0.1	21.4	0.6	nt
CN1C(=O)c2cc(NS(C)(=O)=O)ccc2OC[C@H]2O[C@@H](CC(=O)NCc3ccc(-c4ccccc4)cc3)CC[C@@H]21	1.0	nt	nt	3.8	nt
Cc1cccc(C2=NN(c3ccccc3)[C@@H](C(=O)N3CCOC3=O)[C@@H]2c2ccc(Cl)cc2)c1	-6.0	-0.3	56.2*	-6.1	17.8
O=C(CSc1nc2ccccc2c(=O)n1-c1ccc(F)c(Cl)c1)Nc1cccc(S(=O)(=O)N2CCOCC2)c1	7.8	0.0	78.5*	1.2	24.5
SMILES	NPR2 activator	aDG glyco act	FAS TE block	GC-A act	FAS-TE inh conf
CCOC1=C2CN(S(=O)(=O)c3ccc(C)cc3)[C@@H](c3cccc4ccccc34)C[C@H]2[C@H]2C(=O)N(c3ccccc3)C(=O)[C@H]2C1	1.1	1.4	87.7*	4.5	6.0
CNS(=O)(=O)c1cccc(C(=O)OCC(=O)NC(C)CCc2ccccc2)c1 (stereo not drawn)	-0.6	-0.2	-1.7	3.2	nt
O=C(NCc1ccco1)C1CCCN(S(=O)(=O)c2ccc([N+](=O)[O-])cc2)C1 (stereo not drawn)	-3.2	nt	nt	2.7	nt
COc1cc(C(=O)NC(=S)Nc2ccccc2[N+](=O)[O-])cc(OC)c1OC	-9.7	0.1	64.9*	2.0	24.6
CCCN1CCS(=O)(=O)N(Cc2cn(Cc3ccc(C)cc3)nn2)C(C(=O)OC)C1 (stereo not drawn)	0.1	nt	nt	-1.8	nt
O=C(COC(=O)c1ccc([N+](=O)[O-])cc1)NC1CCCC1	-4.0	-0.1	7.4	-0.9	nt
CC(=O)OCCCNc1cc(Sc2nc3ccccc3s2)c2nonc2c1[N+](=O)[O-]	nt	-0.2	82.2*	nt	66.7*
Cc1ccc([N+](=O)[O-])cc1S(=O)(=O)NCC1COc2ccccc2O1 (stereo not drawn)	1.0	-0.3	66.2*	3.7	60.3*
CCc1nc2c(OCc3cc(Cl)cc(Cl)c3)cccn2c1N(C=O)Cc1ccccc1	-0.4	0.6	26.0	-4.3	nt
CCOC(=O)c1ccc(-c2c(-c3ccc(OC)cc3)oc(=O)c3cc(OC)c(OC)cc23)cc1F	-1.3	-0.1	57.7*	0.5	6.2
O=C(NC1CCCC1)[C@@H]1CCCN1C(=O)[C@H](Cc1cccnc1)NC(=O)N1CCOCC1	7.3	nt	nt	3.1	nt
O=C(NCCc1cccc(Cl)c1)c1cc([N+](=O)[O-])ccc1Cl	2.6	0.1	63.6*	5.7	46.2
Cc1ccnc(NC(=S)N2CCC(Nc3cccc(C(F)(F)F)c3)CC2)c1	-10.2	nt	nt	1.6	nt
CN(C)c1cccc(/C=C2\CC3(OC(=O)c4cccc(F)c4)CCCN2C3)c1 (stereo not drawn)	-4.2	nt	nt	-7.1	nt
COC(=O)[C@H](C(C)C)N1Cc2nnn(Cc3ccccc3)c2-c2ccccc2S1(=O)=O	3.0	nt	nt	-3.7	nt
CCOc1ccccc1NC(=O)CSC1=C(C#N)C(c2ccco2)C(C(=O)Nc2nc3ccccc3s2)=C(C)N1 (stereo not drawn)	-5.1	0.4	81.3*	-5.9	18.8
CN1CCCC1CCSc1ncccc1-c1nc2ccccc2[nH]1 (stereo not drawn)	-4.1	nt	nt	0.0	nt
CC(=O)OCCCNc1cc(Sc2ccc(C)cc2)c2nonc2c1[N+](=O)[O-]	13.2	-0.1	18.4	11.5	nt
CCOC(=O)c1c(NC(C)=O)sc2c1CCC(C=NCCCN(CC)CC)=C2Sc1ccccc1	nt	0.6	55.9*	nt	38.1
O=C(O)CN1C(=O)/C(=C\c2cccc(OCc3ccc(Cl)cc3Cl)c2)SC1=S	-2.5	-0.1	59.2*	1.5	38.5
Cc1nc(N2CCN(S(=O)(=O)c3cccc4nonc34)CC2)c2c3c(sc2n1)CCCC3	-3.8	-0.5	54.1*	-7.8	6.8
Cc1cccc([C@@H]2[C@@H]3C(=O)N(Cc4ccccc4)C(=O)[C@@H]3[C@]3(Cc4ccc(Cl)cc4)C(=O)N(c4cccc(Br)c4)C(=O)N23)c1	-27.6	0.2	91.4*	-20.2	23.4
